In all, about 48,000 compounds went through this assay and about 13,000 (27%) showed an effect of 50% or more. This is one part of the list.
The molecules below were run on Wolbachia pipientis (assay: Anti-Wolbachia Cell-Based Screen). Conditions: 5 µM.
Type: functional
Design: scale not given: in the data most compounds retested in dose-response had high values

Compound | Percent Effect
Cc1ccc(C(=O)NCc2cccnc2N(C)C)s1 | 92.24%
Cc1cc(-c2nnn(CCC(N)=O)n2)ccc1F | -8.55%
CC(C)(O)CCc1cccc(C(=O)NCC2CN(S(C)(=O)=O)CCO2)c1 (stereo not drawn) | -12.96%
Cc1ccc(S(=O)(=O)NC2CC2)cc1C | 3.676%
CNC(=O)[C@@H]1C[C@@H](NC(=O)CSc2ccccc2)CN1C1CCOCC1 | 0.9976%
CN(C)c1nccc(C2CCN(c3ncccn3)CC2)n1 | 131.2%
CN1CCN(C(=O)NC2CCCC2)Cc2cccnc21.O=C(O)C(F)(F)F | -7.276%
Cc1ccc(CNc2ccc(C(=O)N3CCNC(=O)C3)cn2)cc1 | 3.114%
CC/C=C(/C)C(=O)NCc1ccc(OC)nc1 | -1.205%
Cc1noc(C2CCCN(C(=O)c3cc(Cl)c(Cl)n3C)C2)n1 (stereo not drawn) | 3.125%
CCc1c(C(=O)O)nnn1-c1cc(C)ccc1C | 72.77%
CCS(=O)(=O)NC(C(=O)NC)c1ccc(F)c(F)c1 (stereo not drawn) | -1.609%
O=C([C@H]1C[C@@H]2CN(c3ncc(F)cn3)C[C@H]1O2)N1CCCC1 | 104.9%
Cc1nn(C)c(C)c1C1CCCN1CCOc1ccccc1C#N (stereo not drawn) | -7.684%
CS(=O)(=O)N1CC2(CCCN(CC3CC3)C2)Cc2ccccc21 (stereo not drawn) | 118.5%
O=C(NCc1nnc2n1CCCCC2)N(CC1CCOC1)C1CC1 (stereo not drawn) | 99.15%
COCCn1cnnc1C(C)NC(=O)c1[nH]c2c(C)cc(C)cc2c1C (stereo not drawn) | -15.82%
COc1cc(CNCc2c(C(C)C)nn(C)c2N(C)C)ccn1 | -8.861%
CS(=O)(=O)c1cc(Cl)cnc1C1CCCN(C(=O)C2CCOCC2)C1 (stereo not drawn) | 120.4%
CC(C)N(Cc1cccnc1)C(=O)CCSc1ccc(C#N)cc1 | -11.64%
Cc1nn(-c2ccccc2)c(C)c1-c1ccnc(N2CCC(O)CC2)n1 | -6.995%
CC1CN(C)CCN1C(=O)c1cnn(-c2ccc(Cl)cc2)c1 (stereo not drawn) | 3.844%

Compound | Percent Effect
CCOc1ccc(-c2c(C#N)c(N)nc3c2COCC3)cn1 | 106.3%
COCCN1CCOCC2(CCCN(Cc3ccc(C)o3)C2)C1.O=C(O)C(F)(F)F.O=C(O)C(F)(F)F (stereo not drawn) | 4.497%
O=C(NCc1cccnc1N1CCCC(O)C1)c1ccc2[nH]nnc2c1 (stereo not drawn) | 86.94%
O=C(CNC(=O)c1ccccc1Cl)Nc1nccs1 | 1.164%
Cc1ccc(CN2CCc3ncc(CNS(C)(=O)=O)n3CC2)o1.O=C(O)C(F)(F)F | -0.4637%
CCOCc1nc2c(c(N(C)Cc3nonc3C)n1)CCNCC2 | 2.534%
COCCc1noc(CN2CCCC(Cn3nc(C)nc3C)C2)n1 (stereo not drawn) | 0.4033%
Cl.Cl.c1ccc2c(c1)C(NC1CCCC1)CC21CCNCC1 (stereo not drawn) | 102.9%
CCN(Cc1nc2c(cnn2C)c(=O)[nH]1)c1cc(C)ccc1C | -12.64%
Cc1nc(C2CCCCC2)sc1C(=O)O | -7.894%
CC(=O)N1CCC2(CC1)c1ncc(-c3ccccc3)n1CCN2C | 98.56%
Cc1ocnc1C(=O)N(C)[C@@H]1CCC[C@@H](N2CCCC2)[C@@H]1O | 115.9%
CC(NC(=O)N1CCN(c2ccccc2)CC1)c1nncn1C (stereo not drawn) | 1.482%
Cc1ccc(CN2CCOC3(CCCN(C(=O)c4ccco4)C3)C2)o1 (stereo not drawn) | -7.626%
CN(Cc1ccco1)C(=O)[C@@]12CNC[C@@H]1CN(C1CCCC1)C2 | -1.971%
Cc1noc(C)c1CCC(=O)NC(C)c1nnc2n1CCCCC2 (stereo not drawn) | -4.207%
CCN(C)Cc1n[nH]c(=O)n1-c1cc(F)ccc1C | 106.9%
CN(C1CCCCC1)S(=O)(=O)NC1CCCN(c2ncccn2)C1 (stereo not drawn) | -0.1008%
CC(C)CN1CC2(CCN(C(=O)C(O)c3cccc(Cl)c3)CC2)CC1=O (stereo not drawn) | 4.909%
Cn1cc(C2(C)CN(C(=O)COc3ccccc3F)CCO2)cn1 (stereo not drawn) | -6.052%
CN(Cc1ccoc1)C(=O)C1CCN(C(=O)C2CCCC2)CC1 | -1.17%
NC(=O)C1CCN(CCc2ccc(NCc3ccoc3)cc2)CC1 | -9.363%

Compound | Percent Effect
CN(C)CCOCC1CN(Cc2ccncc2)Cc2nnn(C)c21.O=C(O)C(F)(F)F.O=C(O)C(F)(F)F.O=C(O)C(F)(F)F (stereo not drawn) | 96.02%
O=C1Nc2ccccc2CNC12CCN(CC1CCCC1)CC2 | 118.7%
CC(c1ccco1)N(C(=O)c1cc2c([nH]c1=O)CCCC2=O)C1CC1 (stereo not drawn) | -5.594%
CN(Cc1ccc(F)cc1)C(=O)CN1CCOC(Cn2cncn2)C1 (stereo not drawn) | -5.304%
CCc1ccccc1CN1CC[C@@H](NC(=O)c2cccnc2)[C@H](O)C1 | -11.05%
CCC(C)(C)NC(=O)COC(=O)c1cc(C)ccc1NC(=O)N(C)C | -1.36%
COc1cccc(CNC(=O)CC2CSc3ncc(C)c(=O)n32)c1 (stereo not drawn) | 19.59%
CCc1noc(CS(=O)(=O)C/C=C/c2ccccc2)n1 | -3.698%
CCOc1cccc2c1OCC(C(=O)NS(=O)(=O)c1ccc(Cl)cc1)=C2 | -2.637%
Cc1occc1C(=O)N1CCc2ncnc(C3CCOC3)c2CC1 (stereo not drawn) | -5.799%
CC(C)N(CCO)C(=O)C1CCC(=O)N(CCc2cccc(F)c2)C1 (stereo not drawn) | 8.608%
Cc1cc(C)cc(C2(C(=O)N3CCCC(n4cncn4)C3)CC2)c1 (stereo not drawn) | 4.808%
COc1cc(C)nc(N2CCN(C(=O)c3ccn(C)c(=O)c3)CC2)n1 | 111.9%
Cc1cc(C(=O)N2CCN(Cn3cc(Cl)cn3)CC2)on1 | 0.1609%
CNC(=O)[C@H]1C[C@@H]2CN(C(=O)c3ccoc3)C[C@@H]2N1S(C)(=O)=O | 83.29%
COc1cc(F)c(NCc2nc3ccccc3n2C)cc1OC | 108.7%
Cc1ccc(NC(=O)N(C)C)c(C(=O)OCC(=O)NC(C)C(C)C)c1 (stereo not drawn) | -0.8117%
N#Cc1ccccc1OCCN1CCCC1Cn1cccn1 (stereo not drawn) | 7.756%
Cc1nc(CN(C)C(=O)CN(C)C)nc2c1CCC(=O)N2CCC(C)C | 66.01%
Cc1ccc(CNC(=O)NCCCn2nc3ccccn3c2=O)s1 | 0.9307%
Cc1nnc(SCCNC(=O)CC2CCc3ccccc32)s1 (stereo not drawn) | -7.078%
c1cnnc(N2CCCC2CNCc2cccs2)c1 (stereo not drawn) | 108.7%

Compound | Percent Effect
NC(=O)CCCNC(=O)COc1ccccc1C(F)(F)F | 8.512%
CS(=O)(=O)NC[C@@H]1OC[C@H]2CN(C(=O)c3ccc[nH]3)CC[C@H]21 | -14.53%
COCC(=O)N1CCCN(Cc2c(C)nc3ccc(Cl)cn23)CC1 | -0.9556%
CCOc1ccc(OCC)c(NCc2cc(C)on2)c1 | -0.4612%
COc1cccc(CN2CCC3(CC(Nc4ccncn4)C3)C2)c1F (stereo not drawn) | 97.57%
O=C(NC[C@H]1CCCO1)c1ccc(S(=O)(=O)N2C[C@@H]3C[C@H]2CN3)cc1 | -5.829%
COCc1cc(NCc2cccnc2Oc2ccc(C)nc2)ncn1 | -2.689%
COc1c(CNCc2cccc(CN3CCOCC3)c2)c(C)nn1C | -5.316%
CCOc1nnc(CN2CCCC(c3nc4ccccc4[nH]3)C2)s1 (stereo not drawn) | -5.507%
Cc1cccc(NC2CCN(C(=O)Nc3cn[nH]c3)CC2)n1 | 110.2%
COCCNC(=O)c1nn(-c2cccc(C(C)C)c2)cc1O | -7.047%
CC(C)N[C@@H]1CO[C@H](CNC(=O)c2cccs2)[C@H]1O | 0.5301%
CCN(CC)C(=O)[C@@H]1C[C@@H](n2cc(-c3ccccn3)nn2)CN1 | -7.154%
Cc1csc(CN2C[C@@H]3CN(S(C)(=O)=O)CCO[C@@H]3C2)n1 | -30.25%
O=C(NC[C@H]1C[C@@H]2CN(C(=O)c3ccno3)C[C@@H]2O1)C1CCC1 | 2.338%
CC(C)C[C@@H]1N[C@H](C(=O)NC2CCOCC2)Cc2c[nH]c3cccc1c23 | -3.699%
Cn1ccc(C(=O)N2CCN(c3ccccn3)CC2)cc1=O | 94.46%
CS(=O)(=O)CCCN1CCSCC1c1ccc(Cl)cc1 (stereo not drawn) | -3.255%
Cn1ccc(C(=O)N2CCCC(Cc3cnc4ccccc4c3)C2)n1 (stereo not drawn) | 126.8%
Cc1cn2nc(N3CCCC3C(=O)N3CCOCC3)sc2n1 (stereo not drawn) | -18.11%
COCC(=O)N1CCc2[nH]c(=O)ccc2C1 | -6.404%
CCCN1CCC(c2nc3ccc(-c4cccc(F)c4)cn3n2)CC1.O=C(O)C(F)(F)F | 109.7%

Compound | Percent Effect
CCOc1ccccc1OCC(=O)NCc1ncc(C)c(OC)c1C | 8.111%
CNc1cncc(C2CCCN2C(=O)c2ccc3nc(C)[nH]c3c2)n1 (stereo not drawn) | 94.32%
CCO[C@@H]1CC[C@H]2[C@H]1OCCN2C(=O)c1ccc(C)o1 | 0.08907%
Cc1c(Br)cccc1CNC1(CCO)CCOCC1 | -8.762%
c1ccc(C2CN(C3CC3)CC3(CCN(Cc4cscn4)CC3)C2)cc1 (stereo not drawn) | -14.1%
CC(=O)c1ccccc1C(=O)NCC1(CO)CC1 | -16.93%
N#Cc1ccc(N2CCN(c3ncccn3)CC2)c(C(F)(F)F)c1 | 0.2646%
CCCS(=O)(=O)N1CCC2(CCC(=O)N(Cc3ccccc3)C2)CC1 | -5.429%
CCn1c(NCc2ccco2)nc2c(C)nn(C)c2c1=O | 25.01%
O=C(O)C(F)(F)F.O=C(O)c1c(-c2ccoc2)ncc2c1CCN(C1CCOC1)C2 (stereo not drawn) | -27.15%
Cc1ccc(C(C)NCc2cn(CCC(N)=O)c3ccccc23)cc1C (stereo not drawn) | -0.5436%
O=C(Nc1ccc(-c2ccccc2)cn1)C1CCN(C(=O)C2CC2)CC1 | 26.94%
O=C(c1ccc(C2CCCO2)s1)N1CCCOCC1 (stereo not drawn) | 7.048%
CCOCCCNC(=O)NCc1c(C)nn(C)c1C | 102.2%
NC(=O)CN1CCCC1c1ccccc1Br (stereo not drawn) | -4.067%
O=C(O)C(F)(F)F.O=C([C@H]1C[C@H]2OCC[C@H]2N(Cc2ccco2)C1)N1CCCO1 | 11.53%
CC(C)NC(=O)C1CN(C(N)=O)Cc2ccnn2C1 (stereo not drawn) | -7.077%
CC(C)(C)c1noc(CCCC(=O)N2CCCC(c3ccn[nH]3)C2)n1 (stereo not drawn) | -11.26%
Cl.Cn1cc(C(=O)NCc2cncc3c2CCN(S(C)(=O)=O)C3)cn1 | 98.76%
Cc1nc(C)c(C(=O)N2CCCc3c(F)cccc32)o1 | -18.15%
